# Assay results reported in PubChem BioAssay (NCATS).
# Unmarked numbers belong to inactive results. Records with an inconclusive call do not appear. The source made the active and inactive calls. Unless noted, calls follow the shape of the dose curve; as a rule, active = well fitted curve in either direction with a large enough effect (not every such curve was filed as active); inconclusive = small, poorly fitted or top-dose-only effect, or another doubt; inactive = flat fitted curve, though single readings scatter.
# How the values were obtained:
# [1] = AP1 Signaling Pathway (AID 357); details: ME-180 AP-1-bla reporter, EGF-induced, beta-lactamase ratio, 5 h; at 17.2 µM (top of the series) unless noted; also: % is scaled to controls: 0 for no effect and ±100 for the full control effect
# In short: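 AP-1-bla ME-180 cells with beta-lactamase reporter under AP-1 response element, stimulated with EC50 EGF; compounds titrated, 5 hours at 37 degrees Celsius. CCF4 read at 460/530 nm ratio; positive and negative modulators judged by AC50.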
# [2] = NFAT Signaling Pathway (AID 444); details: Jurkat NFAT-bla M1, carbachol, beta-lactamase ratio, 5 h; at 17.2 µM (top of the series) unless noted;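 also: carbachol stimulus at about its EC50 of 1 µM final; % is scaled to controls: 0 for no effect and ±100 for the full control effect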
# In short: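 Jurkat cells with NFAT-driven β-lactamase reporter and co-expressed M1 receptor, stimulated with carbachol (final 1 uM, ~EC50), compound titration, 5 h at 37 °C. CCF4 loaded 1 h at RT; 460/530 nm ratio gave %activity and AC50.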
# [3] = Stat Signaling Pathway (AID 446); details: ME-180 (cervical carcinoma) SIE beta-lactamase reporter, IL-6 stimulated, 5 h; at 17.2 µM (top of the series) unless noted;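 also: ME-180 cervical cancer cells given 40 pM IL-6 alongside compound; SIE-controlled beta-lactamase reporter measured as 460/530 nm FRET emission ratio; % is scaled to controls: 0 for no effect and ±100 for the full control effect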
# In short: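 Overnight-plated ME-180 cells bearing a STAT Inducible Element beta-lactamase reporter; 5 h co-exposure to compound and 40 pM IL-6; values normalized to 300 pM IL-6 and 125 nM JAK inhibitor controls.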
# [4] = target: Glucocorticoid receptor (Homo sapiens) (UniProt P04150); test: GR-GFP Redistribution (AID 450;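 active = compounds whose dose series gives a full or clear partial fitted curve of increased nuclear translocation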; also: potency is read from the fitted curve at half-maximal effect)
# Glucocorticoid receptor (Homo sapiens), sequence (P04150 whole entry, looked up): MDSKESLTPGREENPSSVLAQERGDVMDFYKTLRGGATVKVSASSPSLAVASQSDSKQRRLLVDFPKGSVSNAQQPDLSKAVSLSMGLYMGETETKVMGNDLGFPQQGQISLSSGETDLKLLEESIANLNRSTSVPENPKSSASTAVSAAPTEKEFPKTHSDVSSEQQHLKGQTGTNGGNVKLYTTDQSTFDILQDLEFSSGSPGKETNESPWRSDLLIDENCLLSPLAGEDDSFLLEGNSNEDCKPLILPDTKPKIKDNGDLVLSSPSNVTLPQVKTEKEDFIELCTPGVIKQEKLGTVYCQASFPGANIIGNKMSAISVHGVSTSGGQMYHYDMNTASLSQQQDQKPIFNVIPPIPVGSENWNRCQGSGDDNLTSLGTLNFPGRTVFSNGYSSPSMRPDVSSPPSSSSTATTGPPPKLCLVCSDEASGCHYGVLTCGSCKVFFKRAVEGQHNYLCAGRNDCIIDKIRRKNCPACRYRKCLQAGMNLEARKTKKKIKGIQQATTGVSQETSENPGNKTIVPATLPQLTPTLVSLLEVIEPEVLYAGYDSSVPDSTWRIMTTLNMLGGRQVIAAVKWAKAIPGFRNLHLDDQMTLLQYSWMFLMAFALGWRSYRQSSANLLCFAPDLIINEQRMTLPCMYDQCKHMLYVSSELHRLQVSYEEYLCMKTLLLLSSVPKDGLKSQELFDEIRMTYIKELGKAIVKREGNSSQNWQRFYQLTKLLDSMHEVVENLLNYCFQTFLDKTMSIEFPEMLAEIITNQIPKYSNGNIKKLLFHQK
Structure (SMILES),"activity change, negative = inhibition [1]","activity change, negative = inhibition [2]","activity, negative = inhibition [3]",Potency [4]
CC(=O)Nc1ccc(NCC(O)COc2ccccc2)cc1 (stereo not given),-3%,-5.41%,3.96%,> 20.6 µM
CCCCC(=O)Nc1c(O)c2ccccc2[nH]c1=O,4%,-5.18%,1.28%,> 20.6 µM
CC(=O)N1CCC2(CC1)C(C#N)=C(N)Oc1n[nH]c(C(F)(F)F)c12,8.06%,-24.1%,5.71%,> 20.6 µM
Cc1ccc(-n2[nH]c(C)c(C=Nc3cc(C)ccn3)c2=O)cc1,2.52%,-2.28%,4.82%,> 20.6 µM
Nc1nc2n(n1)C(c1cccs1)CC(c1ccc(Br)cc1)N2 (stereo not given),0.611%,11%,4.42%,> 20.6 µM
CC1C/C=C/C=C/C=C/C=C/C(O[C@@H]2O[C@H](C)[C@@H](O)[C@H](N)[C@@H]2O)CC2OC(O)(CC(O)CC3OC3/C=C/C(=O)O1)CC(O)C2C(=O)O (stereo not given in full),1.3%,0.554%,5.83%,> 20.6 µM
O=C1C2CC=C(Cl)CC2C(=O)N1CNc1ccccn1 (stereo not given),-0.589%,-12.9%,7.34%,> 20.6 µM
C=CCn1c(SCC(=O)c2ccccc2)nnc1-c1ccc2c(c1)OCO2,-7.81%,16.5%,-9.25%,> 20.6 µM
COc1ccc2[nH]c(C)c(C(=O)CN3CC(C)OC(C)C3)c2c1 (stereo not given),0.748%,-1.69%,2.01%,> 20.6 µM
Cc1cc(=O)oc2ccc(OCC(=O)N3CCc4ccccc43)cc12,2.4%,-12%,11.2%,> 20.6 µM
CN1CCc2c(sc3c2C(=O)NC(c2ccco2)N3)C1 (stereo not given),-0.778%,-3.54%,23.6%,> 20.6 µM
CSc1nc(N)nc(SCC(=O)CC(=O)OC(C)C)c1C#N,-2.75%,5.87%,-1.28%,> 20.6 µM
CCCCn1c2nc3ccccc3nc2c2c(=O)n(CC(C)C)cnc21,-1.88%,-20.4%,-6.11%,> 20.6 µM
CCN(CC)CCNc1ncnc2c1[nH]c1ccc(OC)cc12,7.05%,-11.4%,3.82%,> 20.6 µM
Cn1c(=O)[nH]c(=O)c2c1nc(Br)n2CCSc1ncccn1,5.72%,-10.8%,4.76%,> 20.6 µM
O=C(c1ccccc1)n1c(=S)nc2ccccn21,4.19%,-14%,-3.1%,> 20.6 µM
COC(=O)CN(c1nc(C)cc(OC)n1)S(=O)(=O)c1ccccc1,-9.15%,-15.3%,8.46%,> 20.6 µM
Cc1nc2c(o1)CCc1ccccc1C2N1CCN(C)CC1 (stereo not given),22.5%,-82.4% (active),3.94%,> 20.6 µM
CC(=O)Nn1cnc2c(c1=O)C1(CCCC1)Cc1ccccc1-2,-8.59%,-0.355%,10.3%,> 20.6 µM
CC(C(=O)N(C)C)N(C#N)c1nc(N(C)C)nc(N(C)C)n1 (stereo not given),1.24%,2.25%,-6.97%,> 20.6 µM
CCOCCn1c(SCc2c(F)cccc2Cl)nc2c1c(=O)[nH]c(=O)n2C,-8.65%,-17.4%,-2.5%,> 20.6 µM
CC(C)OC(=O)CC1=NC(=O)CS1,3.43%,8.36%,9.47%,> 20.6 µM
Cc1c(OCc2ccccc2)c(=O)ccn1Cc1ccccc1,-8.27%,-0.234%,1.99%,> 20.6 µM
N=c1ncn(CC(O)CN2CCOCC2)c2nc(N3CCOCC3)[nH]c12 (stereo not given),6.34%,-3.22%,13.6%,> 20.6 µM
COc1cc(C2C(C(=O)c3ccc(C)o3)=C(O)C(=O)N2c2cc(C)on2)cc(OC)c1OC (stereo not given),5.13%,-1.16%,2.07%,> 20.6 µM
